Read-out in test [1]: E-selectin (Homo sapiens) (UniProt P16581)
In words: BSK_3C_Eselectin: BioMAP Diversity Plus: 3C Assay for Eselectin Biomarker Activity (AID 2283015).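 As to outcome: cell surface E-selectin protein quantified by ELISA 24 h after dosing.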 The note with it: primary human endothelial cells (HUVEC); actives raise or lower the signal. In outline:
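Primary human umbilical vein endothelial cells (3C system) were dosed with chemical and cell-surface E-selectin measured by ELISA 24 h later. Bidirectional curve fitting used DMSO as negative control and baseline.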

Read-out in test [2]: Interleukin-1 alpha (IL1a), IL1A (gene 3552)
Description: BSK_BE3C_IL1a: BioMAP Diversity Plus: BE3C Assay for Interleukin-1 alpha (IL1a) Biomarker Activity (AID 2283016). Conditions: primary human bronchial epithelial cells; actives raise or lower the signal. In outline: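 Cultures of primary human bronchial epithelial cells receive test chemical. After 24 h, IL-1a is quantified by ELISA, while parallel wells are fixed in TCA and SRB-stained for total protein. Changes in either direction are fitted relative to DMSO.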

Read-out in test [3]: Monocyte Chemoattractant Protein-1 (MCP1), CCL2 (gene 6347)
Description: BSK_3C_MCP1: BioMAP Diversity Plus: 3C Assay for Monocyte Chemoattractant Protein-1 (MCP1) Biomarker Activity (AID 2283017). Conditions: primary human endothelial cells (HUVEC); actives raise or lower the signal. The essentials: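 Primary human umbilical vein endothelial cells (3C system) were exposed to test chemical for 24 h, after which MCP-1 was quantified by ELISA. Activity was fitted bidirectionally against DMSO as negative control and baseline.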

Read-out in test [4]: Human Leukocyte Antigen - DR isotype (HLADR), HLA-DRA (gene 3122)
In words: BSK_3C_HLADR: BioMAP Diversity Plus: 3C Assay for Human Leukocyte Antigen - DR isotype (HLADR) Biomarker Activity (AID 2283019).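 As to outcome: ELISA of cell-surface HLA-DR on HUVEC 24 h after dosing.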 Conditions: primary human endothelial cells (HUVEC); actives raise or lower the signal. In outline:
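Primary human umbilical vein endothelial cells (3C system) were dosed with compound and cell-surface HLA-DR was quantified by ELISA at 24 h. Activity was fitted bidirectionally against DMSO as negative control and baseline.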

Read-out in test [5]: Interleukin-8 (IL8), CXCL8 (gene 3576)
In words: BSK_3C_IL8: BioMAP Diversity Plus: 3C Assay for Interleukin-8 (IL8) Biomarker Activity (AID 2283020). Conditions: primary human endothelial cells (HUVEC); actives raise or lower the signal. In outline:
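Human vascular endothelial cells (umbilical vein) in the 3C system; IL-8 level detected by ELISA at 24 h post-dose, with DMSO as baseline.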

Read-out in test [6]: Monokine induced gamma interferon (MIG), CXCL9 (gene 4283)
Description: BSK_3C_MIG: BioMAP Diversity Plus: 3C Assay for Monokine induced gamma interferon (MIG) Biomarker Activity (AID 2283021).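 As to AC50: MIG protein level measured by immunoassay in the treated endothelial cultures.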 The note with it: primary human endothelial cells (HUVEC); actives raise or lower the signal. In outline:
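After 24 h of treatment, human umbilical vein endothelial cultures (3C system) had their MIG biomarker level determined by ELISA, with DMSO serving as negative control.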

The target of test [7] is human Vitamin D Receptor (VDR), VDR (gene 7421) (UniProt P11473). In words: ATG_VDR_TRANS: Attagene TRANS-FACTORIAL HepG2 Assay for human Vitamin D Receptor (VDR) (AID 2283022; active = hit-call score of the fitted dose curve at least 0.9, where 1 is the maximum). In outline: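 HepG2 cells were transiently transfected with multiple GAL4-UAS reporter units, so signal reflects exogenous chimeric receptor-Gal4 activity. After 24 h compound exposure, reporter mRNA was measured by RT-PCR, fluorescent labelling and capillary electrophoresis, fitted for gain of signal versus DMSO.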
Chain of human Vitamin D Receptor (VDR), VDR (gene 7421) (P11473 whole entry, looked up, the tested form may be a part): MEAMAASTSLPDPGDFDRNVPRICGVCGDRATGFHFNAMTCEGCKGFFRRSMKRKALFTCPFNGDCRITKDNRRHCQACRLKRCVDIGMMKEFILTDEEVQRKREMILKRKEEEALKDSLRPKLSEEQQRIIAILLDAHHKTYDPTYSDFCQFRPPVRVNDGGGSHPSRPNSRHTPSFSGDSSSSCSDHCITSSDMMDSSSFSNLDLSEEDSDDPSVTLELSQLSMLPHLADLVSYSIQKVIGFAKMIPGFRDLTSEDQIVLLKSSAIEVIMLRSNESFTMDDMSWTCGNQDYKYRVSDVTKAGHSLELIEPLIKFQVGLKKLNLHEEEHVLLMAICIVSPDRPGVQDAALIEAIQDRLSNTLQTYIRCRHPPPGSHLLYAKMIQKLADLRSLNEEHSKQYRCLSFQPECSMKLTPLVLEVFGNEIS

Test [8] in a line: BSK_3C_SRB: Viability Assessment in the BioMAP Diversity Plus: 3C Assay (AID 2283023).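 Also: fitted both ways against DMSO so a hit may be signal rise or drop.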 Conditions: primary human endothelial cells (HUVEC). In outline:
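Primary human umbilical vein endothelial cells in the 3C system were read 24 h after compound dosing. Total protein was stained with 0.1% sulforhodamine B after 10% TCA fixation and read at 560 nm, with bidirectional fitting against DMSO as baseline.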

Read-out in test [9]: Matrix Metallopeptidase 1 (MMP1), MMP1 (gene 4312)
In words: BSK_BE3C_MMP1: BioMAP Diversity Plus: BE3C Assay for Matrix Metallopeptidase 1 (MMP1) Biomarker Activity (AID 2283024). The note with it: primary human bronchial epithelial cells; actives raise or lower the signal. The essentials: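 Dose cells, wait 24 h, run MMP1 ELISA; cells are human bronchial epithelial primaries. Both increases and decreases relative to DMSO counted.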

A short description of test [10]: BSK_3C_Vis: BioMAP Diversity Plus: 3C Assay for Morphology Visualization (AID 2283025).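 Also: fitted both ways so gain or loss versus DMSO counts.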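 As to AC50: light microscopy image of cell morphology used as background control.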 The note with it: primary human endothelial cells (HUVEC). The essentials:
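Endothelial cells from human umbilical vein were treated with test chemicals for 24 h and inspected by light microscopy for changes in cell conformation.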

Read-out in test [11]: Pselectin, SELP (gene 6403)
In words: BSK_4H_Pselectin: BioMAP Diversity Plus: 4H Assay for Pselectin Biomarker Activity (AID 2283026). The note with it: primary human endothelial cells (HUVEC); actives raise or lower the signal. In outline:
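Human vascular endothelium from umbilical vein; P-selectin measured by ELISA at 24 h post-dose, with cytotoxicity checked by sulforhodamine B total-protein staining in parallel cultures (0.1% SRB after 10% TCA fixation, read at 560 nm).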

The nature of test [12]: BSK_4H_SRB: Viability Assessment in the BioMAP Diversity Plus: 4H Assay (AID 2283027).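 Also: cells exposed to compound for 24 h before staining.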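 As to AC50: curves fitted both ways versus DMSO so AC50 may be loss or gain.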 The note with it: primary human endothelial cells (HUVEC). The essentials: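 Absorbance at 560 nm of SRB-stained total protein served as the viability read-out in confluent primary human umbilical vein endothelium 24 h after chemical treatment. Curves were fitted bidirectionally against DMSO as negative control.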

A short description of test [13]: BSK_BE3C_SRB: Viability Assessment in the BioMAP Diversity Plus: BE3C Assay (AID 2283028).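 As to AC50: fitted both ways so AC50 may mark signal gain or loss versus DMSO.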 The note with it: primary human bronchial epithelial cells. The essentials: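 Human primary bronchial epithelial cells were exposed to test chemicals for 24 h. Total protein in parallel cultures was then measured by staining with 0.1% sulforhodamine B after 10% TCA fixation, with absorbance read at 560 nm. Activity was fitted bidirectionally against DMSO.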

Read-out in test [14]: Thrombomodulin, THBD (gene 7056)
Description: BSK_3C_Thrombomodulin: BioMAP Diversity Plus: 3C Assay for Thrombomodulin Biomarker Activity (AID 2283029). Conditions: primary human endothelial cells (HUVEC); actives raise or lower the signal. In outline:
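Thrombomodulin ELISA, human primary HUVEC, 24 h post-dose; data fitted in both directions relative to DMSO.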

Test [15] addresses human RAR-related Orphan Receptor gamma (RORg), RORC (gene 6097) (UniProt P51449). Description: ATG_RORg_TRANS: Attagene TRANS-FACTORIAL HepG2 Assay for human RAR-related Orphan Receptor gamma (RORg) (AID 2283011; active = hit-call score of the fitted dose curve at least 0.9, where 1 is the maximum). The essentials: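 Readout: reporter transcript induction (RT-PCR, fluorescent primer extension, capillary electrophoresis) after 24 h compound exposure of transiently transfected HepG2 cells carrying a RORg-Gal4 chimera and GAL4-UAS reporters; DMSO served as baseline, with increasing signal fitted.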

Test [16] concerns the target Retinoic acid receptor RXR-alpha (Homo sapiens) (UniProt P19793). In words: ATG_RXRa_TRANS: Attagene TRANS-FACTORIAL HepG2 Assay for human Retinoid X Receptor alpha (RXRa) (AID 2283012; active = hit-call score of the fitted dose curve at least 0.9, where 1 is the maximum). The essentials:
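Cells (HepG2) carried transiently transfected GAL4-responsive reporter units. Following a 24 h chemical incubation, reporter mRNA induction was read via RT-PCR fragment analysis; DMSO served as negative control and baseline.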

In test [17] the target is human Retinoid X Receptor beta (RXRb), RXRB (gene 6257) (UniProt P28702). In words: ATG_RXRb_TRANS: Attagene TRANS-FACTORIAL HepG2 Assay for human Retinoid X Receptor beta (RXRb) (AID 2283013; active = hit-call score of the fitted dose curve at least 0.9, where 1 is the maximum). In outline:
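Multiplexed TRANS reporter assay in HepG2; 24 h dosing; reporter mRNA by RT-PCR/CE fluorescence; gain-of-signal relative to DMSO.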

Test [18] concerns the target human Thyroid Receptor alpha (THRa1), THRA (gene 7067) (UniProt P10827). Description: ATG_THRa1_TRANS: Attagene TRANS-FACTORIAL HepG2 Assay for human Thyroid Receptor alpha (THRa1) (AID 2283014; active = hit-call score of the fitted dose curve at least 0.9, where 1 is the maximum). The essentials:
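HepG2 cells transiently transfected with multiplexed GAL4-UAS reporter units for exogenous chimeric THRa1-Gal4; reporter mRNA measured 24 h after dosing by RT-PCR, 6-FAM labelling, HpaI digestion and capillary electrophoresis. Gain-of-signal fitted versus DMSO baseline.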

Read-out in test [19]: Monocyte Chemoattractant Protein-1 (MCP1), CCL2 (gene 6347)
Description: BSK_4H_MCP1: BioMAP Diversity Plus: 4H Assay for Monocyte Chemoattractant Protein-1 (MCP1) Biomarker Activity (AID 2283018). Conditions: primary human endothelial cells (HUVEC); actives raise or lower the signal. In outline: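 Readout: MCP-1 ELISA on compound-treated HUVEC, sampled 24 h post-dosing. Baseline and negative control DMSO; bidirectional fit. Overt toxicity checked alongside by sulforhodamine B protein staining at time of biomarker measurement.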

Test [20] deals with human Retinoic Acid Receptor gamma (RARg), RARG (gene 5916) (UniProt P13631). In words: ATG_RARg_TRANS: Attagene TRANS-FACTORIAL HepG2 Assay for human Retinoic Acid Receptor gamma (RARg) (AID 2283009; active = hit-call score of the fitted dose curve at least 0.9, where 1 is the maximum). In outline:
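HepG2, RARg-GAL4 TRANS system, 24 h exposure; reporter mRNA by RT-PCR + CE fluorescence; increase over DMSO.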

Records with an inconclusive call do not appear. Activity calls are given as the source filed them. The calls were made as follows, unless noted: active = hit-call score of the fitted dose curve at least 0.9, where 1 is the maximum; inactive = score below 0.9.

Chain of E-selectin (Homo sapiens) (P16581 whole entry, looked up): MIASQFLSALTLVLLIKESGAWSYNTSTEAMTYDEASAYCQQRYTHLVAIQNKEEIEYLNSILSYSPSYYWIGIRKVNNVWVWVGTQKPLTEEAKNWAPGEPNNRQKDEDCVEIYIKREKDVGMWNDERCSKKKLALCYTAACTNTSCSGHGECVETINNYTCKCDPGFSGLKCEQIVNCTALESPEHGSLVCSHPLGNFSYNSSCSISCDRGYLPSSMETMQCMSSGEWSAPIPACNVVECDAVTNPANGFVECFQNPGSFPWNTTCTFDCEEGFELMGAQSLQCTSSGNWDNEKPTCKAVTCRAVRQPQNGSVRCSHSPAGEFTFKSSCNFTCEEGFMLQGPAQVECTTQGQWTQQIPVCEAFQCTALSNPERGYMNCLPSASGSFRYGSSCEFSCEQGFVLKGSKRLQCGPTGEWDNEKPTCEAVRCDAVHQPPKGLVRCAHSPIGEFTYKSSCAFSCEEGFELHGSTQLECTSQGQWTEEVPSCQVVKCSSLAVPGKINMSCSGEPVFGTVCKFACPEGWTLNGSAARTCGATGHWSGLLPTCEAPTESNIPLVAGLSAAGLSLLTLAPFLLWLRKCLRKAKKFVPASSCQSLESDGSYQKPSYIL
Chain of Retinoic acid receptor RXR-alpha (Homo sapiens) (P19793 whole entry, looked up, the tested form may be a part): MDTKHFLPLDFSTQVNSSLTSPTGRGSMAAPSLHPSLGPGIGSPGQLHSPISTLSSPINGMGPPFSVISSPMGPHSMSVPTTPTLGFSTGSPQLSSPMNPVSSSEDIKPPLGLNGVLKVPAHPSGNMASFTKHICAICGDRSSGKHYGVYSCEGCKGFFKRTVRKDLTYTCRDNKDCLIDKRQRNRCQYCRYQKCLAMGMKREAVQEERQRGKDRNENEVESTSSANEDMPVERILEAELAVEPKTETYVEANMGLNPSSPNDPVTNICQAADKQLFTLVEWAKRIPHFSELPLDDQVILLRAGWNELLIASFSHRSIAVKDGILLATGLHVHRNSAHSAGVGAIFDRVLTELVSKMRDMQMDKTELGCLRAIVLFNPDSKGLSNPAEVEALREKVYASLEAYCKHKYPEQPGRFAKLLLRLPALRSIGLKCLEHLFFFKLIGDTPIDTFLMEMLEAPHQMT
Chain of human Retinoid X Receptor beta (RXRb), RXRB (gene 6257) (P28702 whole entry, looked up): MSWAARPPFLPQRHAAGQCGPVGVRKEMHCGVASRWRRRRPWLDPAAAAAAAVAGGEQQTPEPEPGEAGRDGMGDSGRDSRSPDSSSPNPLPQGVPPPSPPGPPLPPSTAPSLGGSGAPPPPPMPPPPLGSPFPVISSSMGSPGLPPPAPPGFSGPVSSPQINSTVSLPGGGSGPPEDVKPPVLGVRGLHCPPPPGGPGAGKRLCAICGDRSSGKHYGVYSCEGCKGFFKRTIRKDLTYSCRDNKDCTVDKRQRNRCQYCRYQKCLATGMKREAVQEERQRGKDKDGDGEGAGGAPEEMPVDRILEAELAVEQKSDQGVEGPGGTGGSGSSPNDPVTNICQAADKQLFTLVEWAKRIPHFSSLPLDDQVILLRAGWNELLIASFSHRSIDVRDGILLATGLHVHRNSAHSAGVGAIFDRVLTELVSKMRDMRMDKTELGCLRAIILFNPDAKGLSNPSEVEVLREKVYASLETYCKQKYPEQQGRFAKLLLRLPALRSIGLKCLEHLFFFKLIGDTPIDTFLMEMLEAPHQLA
Chain of human Retinoic Acid Receptor gamma (RARg), RARG (gene 5916) (P13631 whole entry, looked up, the tested form may be a part): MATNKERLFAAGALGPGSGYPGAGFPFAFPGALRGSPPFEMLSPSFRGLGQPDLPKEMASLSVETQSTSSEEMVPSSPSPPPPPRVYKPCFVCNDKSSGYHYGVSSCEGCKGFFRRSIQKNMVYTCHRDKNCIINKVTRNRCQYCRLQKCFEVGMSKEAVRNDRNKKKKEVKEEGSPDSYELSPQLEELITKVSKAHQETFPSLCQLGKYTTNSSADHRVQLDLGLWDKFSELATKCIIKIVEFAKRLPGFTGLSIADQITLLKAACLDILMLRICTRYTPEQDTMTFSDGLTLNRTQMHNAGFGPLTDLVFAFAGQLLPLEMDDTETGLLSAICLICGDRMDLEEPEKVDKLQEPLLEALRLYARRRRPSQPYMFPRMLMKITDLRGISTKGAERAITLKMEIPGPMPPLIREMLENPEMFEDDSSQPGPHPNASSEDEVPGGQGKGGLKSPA
Chain of human RAR-related Orphan Receptor gamma (RORg), RORC (gene 6097) (P51449 whole entry, looked up, the tested form may be a part): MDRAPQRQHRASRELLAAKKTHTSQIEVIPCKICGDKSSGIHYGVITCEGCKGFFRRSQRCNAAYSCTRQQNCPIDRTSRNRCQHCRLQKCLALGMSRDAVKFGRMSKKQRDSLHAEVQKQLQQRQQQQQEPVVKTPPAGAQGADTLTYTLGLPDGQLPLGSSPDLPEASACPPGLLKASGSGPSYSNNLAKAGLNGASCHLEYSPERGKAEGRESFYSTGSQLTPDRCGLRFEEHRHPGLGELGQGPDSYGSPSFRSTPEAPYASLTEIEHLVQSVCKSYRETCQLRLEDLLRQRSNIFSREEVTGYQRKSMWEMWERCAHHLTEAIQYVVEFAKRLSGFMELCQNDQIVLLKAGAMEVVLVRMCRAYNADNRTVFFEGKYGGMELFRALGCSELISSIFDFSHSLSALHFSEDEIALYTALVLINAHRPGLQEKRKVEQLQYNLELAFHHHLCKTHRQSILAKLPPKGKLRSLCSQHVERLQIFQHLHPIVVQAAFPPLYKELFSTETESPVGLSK
Chain of human Thyroid Receptor alpha (THRa1), THRA (gene 7067) (P10827 whole entry, looked up, the tested form may be a part): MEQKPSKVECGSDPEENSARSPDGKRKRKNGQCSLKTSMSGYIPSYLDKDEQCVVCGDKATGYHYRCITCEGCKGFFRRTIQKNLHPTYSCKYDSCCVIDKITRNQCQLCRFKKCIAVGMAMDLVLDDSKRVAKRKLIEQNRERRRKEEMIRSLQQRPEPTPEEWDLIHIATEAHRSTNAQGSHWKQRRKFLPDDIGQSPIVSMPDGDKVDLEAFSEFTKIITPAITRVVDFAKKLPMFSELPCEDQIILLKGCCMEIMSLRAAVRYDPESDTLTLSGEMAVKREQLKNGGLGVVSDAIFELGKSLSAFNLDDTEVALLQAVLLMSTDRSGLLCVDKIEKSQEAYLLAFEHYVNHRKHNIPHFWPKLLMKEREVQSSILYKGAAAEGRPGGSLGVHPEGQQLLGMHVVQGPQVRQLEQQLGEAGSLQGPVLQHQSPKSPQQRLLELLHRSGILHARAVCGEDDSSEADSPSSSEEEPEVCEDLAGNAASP

With `COC(=O)c1ccccc1C(=O)OC`, the outcome in test [1], in test [2], in [3], in [4], in [5] and in test [6] was inactive. Also, the call in test [7], in test [8], in test [9], in test [10], in [11] and in [12] was inactive. Also, the result in test [13] and in test [14] was inactive.
`CCNc1nc(Cl)nc(NC(C)C)n1`: the call in test [15], in test [16], in test [17], in test [18], in test [1] and in test [2] was inactive. Moreover, the outcome in test [3], in test [19], in test [4], in [5], in [6] and in test [7] was inactive. Moreover, the outcome in test [8], in [9], in test [10], in test [11], in [12] and in [13] was inactive. Also, in test [14], the result was inactive.
Turning to `CCNc1nc(Cl)nc(NCC)n1`, the compound was called inactive in test [20], in [16], in test [17], in test [1], in test [2] and in [3]. The outcome in test [19], in test [4], in test [5], in test [6], in [7] and in [8] was inactive. In addition, the result in [9], in test [10], in test [11], in [12], in test [13] and in test [14] was inactive.
For `O=C(O)COc1nc(Cl)c(Cl)cc1Cl`, the outcome in test [20], in test [17], in [1], in test [2], in test [3] and in test [4] was inactive. Also, the outcome in [5], in [6], in [7], in [8], in test [9] and in test [10] was inactive. In addition, the result in test [11], in test [12], in test [13] and in test [14] was inactive.
As to `Fc1ccc(Oc2ccnc3cc(Cl)cc(Cl)c23)cc1`, the outcome in test [20], in [16], in test [17], in test [18] and in test [14] was inactive. The AC50 in test [1] is 32.3 µM (active); in [2], 30.7 µM (active); in test [3], 30.4 µM (active); in [4], 25.1 µM (active); in test [5], 31.5 µM (active); in test [6], 31.2 µM (active). In addition, the AC50 in [8] was 22.9 µM (active); in [9], 35.9 µM (active); in test [10] it was 29.4 µM (active); in [11], 23 µM (active); in [12], 30.8 µM (active); in test [13] it was 32.8 µM (active).
In the case of `CNC(=O)ON=CC(C)(C)SC`, the compound was classed as inactive in test [15], in [16], in test [1], in test [2], in [3] and in [4]. Besides, the outcome in test [5], in [6], in test [8], in test [9], in test [10] and in test [11] was inactive. Further, the result in test [12], in test [13] and in test [14] was inactive.

The values above are taken from PubChem BioAssay (EPA / NIEHS).
